# IEC-6 cytotox = cytotoxicity in IEC-6 intestinal epithelial cells, primary screen, cytotoxicity control for KLF5 inhibitor project, cell-based, luminescence; IEC-6 cytotoxicity, luminescence viability; inhibition, % at 5 µM; 290,000 tested, 0.78% active; in the data active means inhibition above about 22%;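 further: 0% = plate median of test compound wells and 100% = cytotoxic reference compound wells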
# APP 5UTR inh = inhibitors of APP translation via 5'UTR reporter, primary screen, APP 5'UTR luciferase, SH-SY5Y cells. SH-SY5Y APP 5'UTR-luciferase reporter, luminescence. 190,000 tested, 0.82% active. inhibition, % at 2 µM;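 active means inhibition above a set limit, derived from the sample mean plus 3 SD, cut at about 45% in these data; inconclusive means one replicate passes the limit while the other fails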
# KLF5 inhibitor = KLF5 expression inhibitors, primary screen, DLD-1 cells, luminescence. DLD-1 KLF5 promoter-luciferase reporter. 290,000 tested, 0.23% active. AID 1700, 2009. inhibition, % at 5 µM;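 active means inhibition above a per-plate limit of that plate's mean compound inhibition plus 3 SD, cut at about 60% in these data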;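 further: 0% = DMSO wells and 100% = LY294002 at 200 µM; higher means less KLF5 promoter-driven luciferase light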
# aSyn UTR inh = MLPCN primary screen, SNCA 5' untranslated region. alpha-synuclein 5'UTR reporter, inhibitor activity. inhibition, % (tested at 7.5 µM). 300,000 tested, 0.82% active. AID 1813, 2009; in the data active means inhibition above about 60%; inconclusive means no clear call, values can overlap the other calls;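 further: H4 neuroglioblastoma cells stably carrying SNCA 5'UTR luciferase fusion; 0% = DMSO wells and 100% = positive control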
# Ba/F3 V617F tox = reduced viability of JAK2V617F-dependent Ba/F3 cells, primary screen, JAK2V617F inhibitor project, cell-based, Ba/F3 EpoR-JAK2V617F, luminescence | ATP luminescence | 220,000 tested, 1.1% active | AID 1446, 2008 | inhibition, % at 5.6 µM;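 active means inhibition above the campaign mean plus 3 SD over all tested compounds, cut at about 24% in these data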;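 further: cytokine-independent growth of Ba/F3 cells driven by EpoR plus mutant JAK2; 0% = DMSO-treated cells and 100% = JAK inhibitor I control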
# BaF3 tox = parental Ba/F3 cell viability inhibition, counter-screen for JAK2V617F inhibitor project, murine pro-B, CellTiter-Glo luminescence. inhibition, % at 5.6 µM. 220,000 tested, 1.1% active. CellTiter-Glo ATP luminescence;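 active means inhibition above a per-campaign cutoff, the mean inhibition of all tested compounds plus 3 SD, cut at about 27% in these data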;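 further: 0% = DMSO wells and 100% = JAK Inhibitor I control wells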
# * = called active by the depositor; ? = inconclusive; . = not tested or not shown. A selection: hits, their analogues and other compounds. The true share with any hit is near 2.2%.
SMILES,IEC-6 cytotox,APP 5UTR inh,KLF5 inhibitor,aSyn UTR inh,Ba/F3 V617F tox,BaF3 tox
CCOc1ccc(-c2nnc(SCC(=O)Nc3ccc4c(c3)c3ccccc3n4CC)n2N)cc1,9.0,13.3,-1.9,84.2*,3.0,0.0
O=C(Nc1ccccc1C(=O)O)c1cc(S(=O)(=O)N2CCOCC2)c(Br)s1,-6.5,.,-35.5,-1.7,.,.
COC(=O)c1ccc(NC(=O)CSc2ccc(-c3ccccn3)nn2)cc1,8.7,.,-54.1,-34.2,.,.
COc1ccccc1N1C(=O)c2ccc(C(=O)Nc3ccc(C(=O)O)cc3)cc2C1=O,-0.4,.,-21.7,-5.0,.,.
Cc1ccccc1C(=O)N1CCN(c2ccc(NC(=O)c3ccc4c(c3)OCO4)cc2)CC1,36.0*,10.7,56.4,?,66.7*,67.4*
CCN1C(=O)[C@H]2[C@@H](c3ccc(-c4ccc(OC)cc4)cc3)N[C@@](C)(C(=O)OC)[C@H]2C1=O,.,.,.,21.8,.,.
COc1ccc(C)cc1Nc1n[n+](-c2ccccc2)c(-c2ccc(SC)cc2)s1,3.7,.,-162.6,-5.4,.,.
COc1ccc(COc2cc(-c3cccc(OC)c3)nc3ccc(NC(=O)C(C)C)cc23)cc1,12.4,14.4,22.6,-134.5,61.3*,70.2*
Cc1ccnc(N2C(=O)c3cccc4c([N+](=O)[O-])ccc(c34)C2=O)c1,-3.9,36.9,-15.0,-0.6,6.2,36.3*
Cc1ccc(-n2nnnc2-c2ccccc2Br)cc1,.,.,.,5.0,.,.
COc1ccc(C2C3=C(CCCC3=O)Nc3nc(-c4cc(OC)c(OC)c(OC)c4)nn32)cc1OC (configuration not stated),0.8,-3.4,-25.1,-5.8,-0.1,93.0*
COc1ccc(OC)c(/C=C/C(=O)N(C)CC(=O)Nc2cc(C)ccc2C)c1,2.6,66.2*,-36.2,18.3,-2.9,-1.2
CN(C)CCN(C(=O)c1ccc(S(=O)(=O)N2CCCC2)cc1)c1nc2ccc(Br)cc2s1,7.7,.,-9.7,-19.8,.,.
Cc1ccc2c(c1)C=CC(C#N)N2C(=O)c1ccccc1 (configuration not stated),40.1*,93.9*,45.2,51.7,78.4*,35.9*
CCOc1ccc(CCNC(=O)Cc2ccc(NC(=O)C3=C(C)OCCS3)cc2)cc1,2.6,.,-31.2,-56.0,.,.
CCC1C/C(=C/c2ccco2)C(=O)/C(=C/c2ccco2)C1 (configuration not stated),-6.9,-20.9,-8.4,.,30.4*,1.8
CC1=NN(c2nc(-c3ccc(C)cc3)cs2)C(=O)C1N=Nc1ccc(C(N)=O)cc1 (configuration not stated),-0.9,33.3,-47.6,86.5*,-4.7,3.1
COc1ccc(-c2c[n+](CC(=O)N3c4ccccc4Sc4ccccc43)c3n2CCC3)cc1,-1.4,.,-40.6,-9.5,-1.1,-0.5
CCOC(=O)CN1C(=O)NC2(CCCc3ccccc32)C1=O (configuration not stated),5.4,.,-12.9,8.8,.,.
Cc1ccc(Nc2cc(C)nn2-c2nc(C)cc(C)n2)cc1,30.1*,6.1,23.6,29.5,2.5,6.0
CCc1c(C)nc2c(-c3ccccc3OC)c(C)[nH]n2c1=O,1.8,.,-33.4,-4.1,.,.
COc1cc(OC)cc(C(=O)NC(=S)NNC(=O)c2cnccn2)c1,-7.3,8.8,-11.5,73.2*,-3.0,3.8
CCc1ccc(OCCCOc2ccc(C=O)cc2)cc1,-5.4,7.9,-47.9,3.6,0.8,101.9*
O=C(OCCN1CCCCC1)c1ccccc1Cl,7.5,7.4,4.5,7.6,-1.6,3.8
O=C(O)C1Cc2ccccc2CN1C(=O)c1ccco1 (configuration not stated),-2.4,.,-11.0,-15.4,.,.
SMILES,IEC-6 cytotox,APP 5UTR inh,KLF5 inhibitor,aSyn UTR inh,Ba/F3 V617F tox,BaF3 tox
CCCCN(CCCC)C(=O)c1cc2ccccc2c(=O)o1,-5.9,26.4,12.1,18.4,18.8,36.9*
Cc1cc(C)c2ccc(N)nc2c1O,3.4,65.7*,-20.0,64.7*,-1.8,3.1
O=C(c1ccccc1)c1ccc(N2CCN(C(=O)c3cccc(F)c3F)CC2)c(F)c1,4.2,.,-51.5,3.6,.,.
Cc1ccc(NC2CCCN(C(=O)c3ccc4[nH]ccc4c3)C2)cc1C (configuration not stated),3.7,.,-19.2,-3.5,.,.
COc1ccccc1N1CCN(C(=O)CCc2nnc3ccc(N4CCC(C)CC4)nn23)CC1,5.7,.,-20.7,42.7,.,.
CCc1c(C)c(C#N)c2nc3ccccc3n2c1Cl,-5.7,95.0*,-4.1,105.3*,-5.6,-2.9
CCc1sc(NS(C)(=O)=O)nc1-c1ccccc1,0.1,49.8*,-24.7,-7.7,-4.2,1.5
CCCCn1c(O)c(/C=C2\C=NN=C2c2ccccc2)sc1=S,-4.1,7.0,-40.0,12.5,-3.1,1.1
CCc1ccc(S(=O)(=O)/N=C2/C=C(Sc3ncn[nH]3)C(=O)c3ccccc32)cc1,0.6,75.4*,-4.5,.,70.6*,33.6*
O=C(c1ccccc1)c1cc([N+](=O)[O-])ccc1N1CCCC1,7.9,-11.7,-5.6,15.3,-2.8,-1.0
CC(C)CC(=O)Nc1ccc(C(=O)CN2C(=O)NC3(CCOc4ccccc43)C2=O)cc1 (configuration not stated),.,.,.,15.1,.,.
CCN(CC)c1ccc2cc(NC(=O)CCC(=O)O)c(=O)oc2c1,2.3,52.1*,41.2,120.2*,-2.3,0.4
CCc1ccc2oc(C(=O)N3CCN(c4ccc(OC)cc4)CC3)cc(=O)c2c1,4.5,.,-17.7,-5.4,.,.
COc1ccc(OCC(=O)Nc2ccc(N3CCN(C(=O)c4ccccc4)CC3)c(Cl)c2)cc1,6.6,.,-0.1,-1.7,.,.
CCOc1ccc(Nc2cc(C)c3ccccc3n2)cc1,1.8,.,-27.1,-84.5,.,.
O=C(CCCN1C(=O)/C(=C/c2ccc3c(c2)OCO3)SC1=S)Nc1cccc(C(=O)O)c1,-5.0,.,-36.2,72.9*,.,.
CCN(c1ccccc1)S(=O)(=O)c1ccc(OC)c(NC(=O)CN(C)C)c1,-1.9,0.1,-13.7,-8.4,11.9,32.8*
BrC(=C\c1ccccc1)/C=N/Nc1nc(N2CCOCC2)nc(N2CCOCC2)n1,13.0,62.9*,-6.7,-2.4,2.3,6.0
O=C(O)CCC(=O)N1N=C(c2ccccc2)CC1c1ccc2c(c1)OCO2 (configuration not stated),1.4,.,-22.7,12.8,.,.
CCOc1ccc(NS(=O)(=O)c2ccc(C(=O)N(C)Cc3cccc(OC)c3OC)cc2)cc1,2.5,.,-8.2,7.8,.,.
Cc1ccccc1NC1=C/C(=N\S(=O)(=O)c2cccs2)c2ccccc2C1=O,0.4,10.1,-19.9,114.4*,-0.7,1.8

# Screening results (PubChem BioAssay)
